According to PubChem BioAssay (Tox21):
Results filed as inconclusive are left out. Calls of active or inactive are those of the source. Unless noted, calls follow the shape of the dose curve; as a rule, active = well fitted curve in the direction sought with a large enough effect in the repeat runs; inconclusive = weak or mixed curves; inactive = no such curve, though single readings can be large; an effect the other way counts as inactive or inconclusive.

What was measured:
[1] = qHTS assay to identify small molecule antagonists of the sonic hedgehog signaling (Shh) pathway (AID 1259369; calls by dose curve; also: nearly all actives have a fitted effect of over 45% in size)
Method in brief: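 3T3Gli1-Luc, conditioned-medium-stimulated, 24hr cpd, 37C/5% CO2; Gli1-driven firefly Luc luminescence after 30min RT with luciferase reagent. Cells plated 4hr before cpd.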

[2] = target: Estrogen receptor beta (Homo sapiens) (UniProt Q92731); assay: qHTS assay to identify small molecule agonists of the estrogen receptor beta (ER-beta) signaling pathway (AID 1259377; active = well fitted activation curve with a large enough effect in the signal ratio in the repeat runs, not every such curve was filed as active; the % refers to the signal ratio)
Sequence of Estrogen receptor beta (Homo sapiens) (Q92731 whole entry, looked up): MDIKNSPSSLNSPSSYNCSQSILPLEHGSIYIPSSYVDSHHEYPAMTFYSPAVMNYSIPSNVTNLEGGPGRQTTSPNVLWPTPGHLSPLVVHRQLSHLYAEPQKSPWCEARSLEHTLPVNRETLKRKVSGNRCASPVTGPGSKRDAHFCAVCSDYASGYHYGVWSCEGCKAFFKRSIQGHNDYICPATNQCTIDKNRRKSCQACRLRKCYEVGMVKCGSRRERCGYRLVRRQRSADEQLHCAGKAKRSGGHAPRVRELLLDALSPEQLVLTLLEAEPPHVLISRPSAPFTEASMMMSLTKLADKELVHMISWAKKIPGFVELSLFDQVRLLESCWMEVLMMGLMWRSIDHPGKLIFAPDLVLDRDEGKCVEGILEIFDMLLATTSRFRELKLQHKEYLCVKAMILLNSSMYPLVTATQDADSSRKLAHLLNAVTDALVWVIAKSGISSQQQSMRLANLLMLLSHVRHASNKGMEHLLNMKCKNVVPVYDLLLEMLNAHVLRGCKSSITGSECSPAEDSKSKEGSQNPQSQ
Method in brief: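 HEK293T ER-beta-UAS-bla; 2% charcoal-stripped FBS; cells pre-incubated 6 hr, compound 16 hr, 37C/5% CO2; LiveBLAzer B/G FRET substrate 2 h RT; fluorescence intensity read.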

[3] = target: Estrogen receptor beta (Homo sapiens) (UniProt Q92731); assay: qHTS assay to identify small molecule antagonists of the estrogen receptor beta (ER-beta) signaling pathway (AID 1259378; active = well fitted inhibition curve with a large enough effect in the signal ratio in the repeat runs, not every such curve was filed as active; the % refers to the signal ratio)
Method in brief: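 Antagonist mode: compounds added to beta-lactamase reporter HEK293T ER-beta-UAS cells stimulated with E2 (1nM final), 16 hr at 37C. LiveBLAzer B/G FRET substrate, 2 hours room temperature, fluorescence read-out.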

[4] = qHTS assay to identify small molecule agonists of the androgen receptor (AR) signaling pathway in the presence of an antagonist - cell viability counter screen (AID 1259379);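 also: MDA-kb2 human breast cancer cells carrying an MMTV luciferase reporter; series mostly up to about 92 µM; nearly all actives have a fitted effect of over 25% in size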
Method in brief: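 Cells: MDA-kb2 (MMTV-luc, AR and GR elements), 3,000/well, 5 hr settle. Added: nilutamide 3.0uM final, then compounds (15 conc.). Incubation: 16 hr, 37C, no CO2. Read-out: CellTiter-Fluor, 1 hr, fluorescence.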

[5] = qHTS assay to identify small molecule agonists of the estrogen receptor beta (ER-beta) signaling pathway - cell viability counter screen (AID 1259380); also: nearly all actives have a fitted effect of over 30% in size
Method in brief: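 HEK293T ER-beta-UAS-bla; 2% CS-FBS; 6 hr pre-plate, 16 hr cpd at 37C/5% CO2; LiveBLAzer read first, then CellTiter-Glo 30 min RT, luminescence.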

[6] = target: Androgen receptor (Homo sapiens) (UniProt P10275); assay: qHTS assay to identify small molecule agonists of the androgen receptor (AR) signaling pathway in the presence of an antagonist (AID 1259381; calls by dose curve; also: nearly all actives have a fitted effect of over 15% in size)
Sequence of Androgen receptor (Homo sapiens) (P10275 whole entry, looked up): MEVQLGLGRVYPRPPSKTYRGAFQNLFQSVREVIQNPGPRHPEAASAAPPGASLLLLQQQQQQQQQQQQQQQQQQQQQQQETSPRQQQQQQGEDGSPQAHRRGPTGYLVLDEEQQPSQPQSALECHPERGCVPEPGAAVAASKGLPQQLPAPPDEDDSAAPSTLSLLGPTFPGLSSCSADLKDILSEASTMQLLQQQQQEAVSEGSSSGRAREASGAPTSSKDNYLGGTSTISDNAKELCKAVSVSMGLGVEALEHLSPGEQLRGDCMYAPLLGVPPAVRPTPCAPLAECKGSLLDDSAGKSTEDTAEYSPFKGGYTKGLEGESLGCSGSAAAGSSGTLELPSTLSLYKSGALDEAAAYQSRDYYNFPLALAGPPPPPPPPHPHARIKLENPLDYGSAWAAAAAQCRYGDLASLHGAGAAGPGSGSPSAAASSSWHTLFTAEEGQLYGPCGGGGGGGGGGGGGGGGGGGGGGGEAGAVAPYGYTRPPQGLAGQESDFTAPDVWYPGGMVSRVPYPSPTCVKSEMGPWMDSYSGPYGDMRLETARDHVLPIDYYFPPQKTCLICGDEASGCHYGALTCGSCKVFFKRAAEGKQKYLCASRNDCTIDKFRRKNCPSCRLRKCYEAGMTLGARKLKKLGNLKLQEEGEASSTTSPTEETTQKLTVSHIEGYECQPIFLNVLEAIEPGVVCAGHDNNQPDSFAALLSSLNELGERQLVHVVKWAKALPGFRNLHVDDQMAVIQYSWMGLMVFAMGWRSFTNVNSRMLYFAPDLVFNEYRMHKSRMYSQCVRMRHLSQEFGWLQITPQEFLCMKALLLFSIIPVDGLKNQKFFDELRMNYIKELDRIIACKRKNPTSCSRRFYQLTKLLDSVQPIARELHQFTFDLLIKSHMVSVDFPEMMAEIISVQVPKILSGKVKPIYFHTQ
Method in brief: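 MDA-kb2 cells, 3,000/well, rested 5hr at 37C/0% CO2 → nilutamide 3.0uM final or buffer → compounds, 15 conc. → 16hr at 37C → ONE-Glo, 30min RT → luminescence.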

[7] = qHTS assay to identify small molecule antagonists of the estrogen receptor beta (ER-beta) signaling pathway - cell viability counter screen (AID 1259382);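 also: HEK293T cells carrying ER-beta-UAS-bla reporter stimulated with estradiol; series mostly up to about 92 µM; nearly all actives have a fitted effect of over 55% in size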
Method in brief: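 Cells: ER-beta-UAS-bla HEK293T, 2,000/well, 2% CS-FBS, 6 hr settle. Cpd + E2 (1nM final), 16 hr, 37C/5% CO2. Bla FRET substrate 2 hr RT, then CellTiter-Glo 30 min RT, luminescence.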

[8] = qHTS assay to identify small molecule agonists or antagonists of the thyroid stimulating hormone receptor (TSHR) signaling pathway - wild type cell line counter screen (AID 1259384; calls by dose curve)
Method in brief: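 Counter screen in untransfected Hek293: compounds (15-point titration, triplicate) plus phosphodiesterase inhibitor Ro20-1724 added after 18 h plating; 30 min RT. Intracellular cAMP via competitive d2/cryptate immunoassay, 1 h incubation.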

[9] = target: Thyrotropin receptor (Homo sapiens) (UniProt P16473); assay: qHTS assay to identify small molecule antagonists of the thyroid stimulating hormone receptor (TSHR) signaling pathway (AID 1259385; calls by dose curve; also: nearly all actives have a fitted effect of over 20% in size)
Sequence of Thyrotropin receptor (Homo sapiens) (P16473 whole entry, looked up): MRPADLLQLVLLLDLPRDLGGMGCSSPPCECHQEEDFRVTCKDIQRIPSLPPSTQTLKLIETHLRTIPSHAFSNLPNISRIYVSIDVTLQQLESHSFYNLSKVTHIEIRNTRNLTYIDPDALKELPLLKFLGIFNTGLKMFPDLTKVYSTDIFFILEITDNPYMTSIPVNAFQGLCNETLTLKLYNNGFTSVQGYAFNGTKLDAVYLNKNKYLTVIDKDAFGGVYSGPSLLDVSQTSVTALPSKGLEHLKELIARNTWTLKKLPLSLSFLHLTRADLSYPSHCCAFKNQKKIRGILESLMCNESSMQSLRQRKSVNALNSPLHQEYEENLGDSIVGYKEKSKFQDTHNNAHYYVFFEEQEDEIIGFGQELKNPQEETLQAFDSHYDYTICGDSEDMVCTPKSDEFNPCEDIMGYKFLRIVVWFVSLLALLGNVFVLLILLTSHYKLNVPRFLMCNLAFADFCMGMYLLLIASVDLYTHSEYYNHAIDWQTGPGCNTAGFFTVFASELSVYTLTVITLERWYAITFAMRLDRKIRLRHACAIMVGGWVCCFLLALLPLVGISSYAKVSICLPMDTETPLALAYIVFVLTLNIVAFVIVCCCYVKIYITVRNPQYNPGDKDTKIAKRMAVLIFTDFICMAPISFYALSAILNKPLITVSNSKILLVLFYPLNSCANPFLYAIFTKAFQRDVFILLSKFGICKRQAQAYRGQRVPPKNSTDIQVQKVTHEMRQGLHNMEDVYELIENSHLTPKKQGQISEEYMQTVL
Method in brief: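 Antagonist mode: compound-treated TSHR-expressing HEK293 cells were stimulated with 1.5 ng/mL TSH (final) in presence of Ro20-1724 for 30 min at RT. HTRF cAMP detection after 1 h; each compound tested at 15 concentrations, triplicate.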

[10] = qHTS assay to identify small molecule agonists of the estrogen receptor alpha (ER-alpha) signaling pathway in the presence of an antagonist - cell viability counter screen (AID 1259386);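 also: series mostly up to about 92 µM; cells exposed to compounds for 22 h at 37 °C before the viability read; nearly all actives have a fitted effect of over 30% in size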
Method in brief: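 VM7Luc4E2, stripped-serum pre-culture 5 d; 24hr plating; +ICI-182,780 10.0nM final; cpds 15 conc, 22hr, 37C/5% CO2; CellTiter-Fluor added at 21hr, fluorescence 1hr later.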

[11] = target: Progesterone receptor (Homo sapiens) (UniProt P06401); assay: qHTS assay to identify small molecule agonists of the progesterone receptor (PR) signaling pathway (AID 1346784; calls by dose curve; also: nearly all actives have a fitted effect of over 30% in size)
Sequence of Progesterone receptor (Homo sapiens) (P06401 whole entry, looked up): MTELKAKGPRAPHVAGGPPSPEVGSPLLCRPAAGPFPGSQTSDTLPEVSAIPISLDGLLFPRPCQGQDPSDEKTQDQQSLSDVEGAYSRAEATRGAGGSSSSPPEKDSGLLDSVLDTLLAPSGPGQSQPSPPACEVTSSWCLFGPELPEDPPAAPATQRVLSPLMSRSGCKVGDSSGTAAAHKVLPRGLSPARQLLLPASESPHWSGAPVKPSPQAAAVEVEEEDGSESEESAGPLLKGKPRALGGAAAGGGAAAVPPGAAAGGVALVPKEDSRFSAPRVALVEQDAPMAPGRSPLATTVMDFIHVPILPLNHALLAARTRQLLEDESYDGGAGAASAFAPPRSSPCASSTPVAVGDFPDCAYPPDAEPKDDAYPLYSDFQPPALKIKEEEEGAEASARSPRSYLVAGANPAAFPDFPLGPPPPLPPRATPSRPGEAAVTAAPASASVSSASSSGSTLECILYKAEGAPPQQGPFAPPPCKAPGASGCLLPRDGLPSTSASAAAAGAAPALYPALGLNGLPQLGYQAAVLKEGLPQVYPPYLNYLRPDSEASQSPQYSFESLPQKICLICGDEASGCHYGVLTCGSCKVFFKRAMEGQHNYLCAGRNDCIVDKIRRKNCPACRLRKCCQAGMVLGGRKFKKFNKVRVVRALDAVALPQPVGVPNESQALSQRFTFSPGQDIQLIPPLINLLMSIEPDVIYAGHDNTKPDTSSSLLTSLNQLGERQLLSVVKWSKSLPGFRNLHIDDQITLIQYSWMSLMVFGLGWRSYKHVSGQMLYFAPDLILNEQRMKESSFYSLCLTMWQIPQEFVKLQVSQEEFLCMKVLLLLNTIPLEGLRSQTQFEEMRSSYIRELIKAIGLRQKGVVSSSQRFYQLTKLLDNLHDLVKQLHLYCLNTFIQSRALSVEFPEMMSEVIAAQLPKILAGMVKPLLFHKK
Method in brief: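 Beta-lactamase reporter read-out: after 16 hr compound treatment at 37C and a further 2 hr at room temperature with LiveBLAzer B/G FRET substrate, fluorescence was measured in PR-UAS-bla HEK 293T cells grown in 2% charcoal-stripped serum.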

[12] = target: Progesterone receptor (Homo sapiens) (UniProt P06401); assay: qHTS assay to identify small molecule antagonists of the progesterone receptor (PR) signaling pathway (AID 1346795; active = well fitted inhibition curve with a large enough effect in the signal ratio in the repeat runs, not every such curve was filed as active; the % refers to the signal ratio)
Method in brief: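 Read-out is fluorescence from the LiveBLAzer B/G FRET substrate, cleaved by a UAS-controlled beta-lactamase in PR-UAS-bla HEK293T cells after 16 hr exposure to compound plus 1 nM promegestone (final), followed by 2 hr at room temperature.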

[13] = qHTS assay to identify small molecule antagonists of the progesterone receptor (PR) signaling pathway - cell viability counter screen (AID 1346798);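 also: HEK293T PR-UAS-bla cells stimulated with the agonist R5020; series mostly up to about 92 µM; nearly all actives have a fitted effect of over 50% in size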
Method in brief: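 HEK293T PR-UAS-bla, 2% charcoal-stripped FBS; 4 hr pre-plate; cpd + R5020, 16 h 37C; LiveBLAzer read first; then CellTiter-Glo 30 min RT, luminescence.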

[14] = qHTS assay to identify small molecule agonists of the progesterone receptor (PR) signaling pathway - cell viability counter screen (AID 1346799; calls by dose curve; also: nearly all actives have a fitted effect of over 45% in size)
Method in brief: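 Luminescence from CellTiter-Glo, added after the beta-lactamase FRET read in the same wells, gave cytotoxicity in PR-UAS-bla HEK293T cells treated with compounds for 16 hr at 37C.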

[15] = qHTS assay to identify small molecule antagonists of the TGF-beta/Smad signaling pathway - cell viability counter screen (AID 1346824); also: nearly all actives have a fitted effect of over 50% in size
Method in brief: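 Cytotoxicity counter-screen run in the same wells as the beta-lactamase Smad reporter read: CellTiter-Glo luminescence after 30 min at room temperature. HEK 293T SBE-bla cells had 5 hr compound exposure at 37 C with TGF-beta1 (0.25 ng/mL stock).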

[16] = qHTS assay to identify small molecule agonists of the TGF-beta/Smad signaling pathway - cell viability counter screen (AID 1346829); also: top concentration of the series differs between compounds; nearly all actives have a fitted effect of over 45% in size
Method in brief: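 Cytotoxicity counter screen: CellTiter-Glo luminescence (30 min, room temperature) measured in the SBE-bla HEK 293T reporter wells after 5 hr compound treatment at 37 C and the 2 hr substrate step.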

[17] = qHTS assay to identify small molecule agonists of the TGF-beta/Smad signaling pathway (AID 1346859; active = well fitted activation curve with a large enough effect in the signal ratio in the repeat runs, not every such curve was filed as active; the % refers to the signal ratio; also: series mostly up to about 77 µM)
Method in brief: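 SBE-bla HEK 293T, 4,000 cells/well, plated o/n; cpd in DMSO, 5 hr, 37 C/5% CO2; B/G FRET substrate 2 hr RT; ex 405, em 460/530 nm.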

[18] = target: Thyrotropin-releasing hormone receptor (Homo sapiens) (UniProt P34981); assay: qHTS assay to identify small molecule antagonists of the thyrotropin-releasing hormone receptor (TRHR) signaling pathway (AID 1346877; active = well fitted inhibition curve with a large enough effect in the repeat runs, not every such curve was filed as active; also: series mostly up to about 51 µM)
Sequence of Thyrotropin-releasing hormone receptor (Homo sapiens) (P34981 whole entry, looked up): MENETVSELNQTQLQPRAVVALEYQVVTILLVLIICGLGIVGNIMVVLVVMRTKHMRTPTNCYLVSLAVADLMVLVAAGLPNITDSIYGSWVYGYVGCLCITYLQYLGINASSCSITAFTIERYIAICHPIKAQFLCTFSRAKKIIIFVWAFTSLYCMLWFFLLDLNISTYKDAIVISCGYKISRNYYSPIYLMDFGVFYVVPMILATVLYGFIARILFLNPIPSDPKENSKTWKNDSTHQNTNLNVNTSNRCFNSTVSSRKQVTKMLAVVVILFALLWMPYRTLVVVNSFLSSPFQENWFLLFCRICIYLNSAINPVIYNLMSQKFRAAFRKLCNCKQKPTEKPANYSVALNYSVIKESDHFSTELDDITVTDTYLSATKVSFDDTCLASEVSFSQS
Method in brief: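 Intracellular calcium fluorescence, read kinetically every second over 3 min, reports TRH-evoked signalling in HEK293 cells carrying TRHR. Test compounds were added 5 min ahead of a 1 nM TRH challenge.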

[19] = target: Thyrotropin-releasing hormone receptor (Homo sapiens) (UniProt P34981); assay: qHTS assay to identify small molecule agonists of the thyrotropin-releasing hormone receptor (TRHR) signaling pathway (AID 1346891; calls by dose curve; also: series mostly up to about 58 µM)
Method in brief: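 Intracellular calcium rise, read as fluorescence every second for 3 min, served as the agonist signal in dye-loaded HEK293 cells expressing TRHR; each compound ran at 15 concentrations in triplicate.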

[20] = target: Estrogen receptor (Homo sapiens) (UniProt P03372); assay: qHTS assay to identify small molecule agonists of the estrogen receptor alpha (ER-alpha) signaling pathway in the presence of an antagonist (AID 1259383; calls by dose curve; also: top concentration of the series differs between compounds; nearly all actives have a fitted effect of over 15% in size)
Sequence of Estrogen receptor (Homo sapiens) (P03372 whole entry, looked up): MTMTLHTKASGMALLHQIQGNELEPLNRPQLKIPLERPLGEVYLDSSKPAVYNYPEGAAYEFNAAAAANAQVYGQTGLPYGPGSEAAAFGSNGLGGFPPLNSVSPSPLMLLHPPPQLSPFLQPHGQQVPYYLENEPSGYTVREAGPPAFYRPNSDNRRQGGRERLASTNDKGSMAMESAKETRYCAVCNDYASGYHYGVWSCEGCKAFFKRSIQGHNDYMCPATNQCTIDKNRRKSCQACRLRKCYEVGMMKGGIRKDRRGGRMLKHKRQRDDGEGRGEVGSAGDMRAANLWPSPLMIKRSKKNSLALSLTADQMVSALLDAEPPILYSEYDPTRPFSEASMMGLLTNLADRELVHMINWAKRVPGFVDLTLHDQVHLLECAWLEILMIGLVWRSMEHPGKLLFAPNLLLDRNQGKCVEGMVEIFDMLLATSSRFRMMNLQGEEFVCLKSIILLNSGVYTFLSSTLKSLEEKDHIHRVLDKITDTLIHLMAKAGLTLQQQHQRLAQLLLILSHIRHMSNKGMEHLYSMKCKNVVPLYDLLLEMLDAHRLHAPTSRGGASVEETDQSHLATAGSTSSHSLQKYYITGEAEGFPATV
Method in brief: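 VM7Luc4E2, endog. ER-alpha + 4×ERE-luc; charcoal-stripped FBS, phenol red-free, 5 d; 24hr plating; +10.0nM ICI-182,780 (final); cpds 15 conc, 22hr, 37C/5% CO2; ONE-Glo luminescence.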
% is scaled to controls: 0 for no effect and ±100 for the full control effect.

COC(=O)/C=C(/C)N
inactive: Potency [1] | outcome [2] | Potency [3] | Potency [4] | Potency [5] | Potency [6] | outcome [7] | outcome [8] | Potency [9] | Potency [10] | Potency [11] | Potency [12] | Potency [13] | Potency [14] | outcome [15] | outcome [16] | outcome [17] | outcome [18] | Potency [19]

O=c1oc2c(O)c(O)cc3c(=O)oc4c(O)c(O)cc1c4c23
inactive: activity change, negative = inhibition [1] 14.9% [at 19 µM] | activation [2] 0.261% [at 19 µM] | activity, negative = inhibition [3] -0.396% [at 19 µM] | activity change, negative = cytotoxicity [4] -4.09% [at 19 µM] | activity change, negative = cytotoxicity [5] 7.11% [at 19 µM] | activity change, negative = cytotoxicity [7] -1.21% [at 19 µM] | activation [20] -0.711% [at 19 µM] | activity change, negative = cytotoxicity [10] -2.74% [at 19 µM] | activation [11] -0.0631% [at 19 µM] | Potency [13] | activity change, negative = cytotoxicity [14] -1.25% [at 19 µM] | viability change, negative = cytotoxic [15] -7.88% [at 15.8 µM] | activity change, negative = cytotoxicity [16] 10.9% [at 15.8 µM] | activation [17] 5.13% [at 15.8 µM] | activity, negative = inhibition [18] 1.88% [at 10.5 µM]

C=CCCC=C
inactive: Potency [1] | outcome [2] | Potency [3] | Potency [4] | Potency [5] | outcome [7] | Potency [20] | outcome [8] | Potency [9] | Potency [10] | Potency [13] | Potency [14] | outcome [15] | outcome [16] | outcome [17] | outcome [18]

CO[Si](C)(C)OC
inactive: Potency [1] | outcome [2] | Potency [3] | Potency [4] | Potency [5] | outcome [7] | Potency [20] | outcome [8] | Potency [9] | Potency [10] | Potency [11] | Potency [14] | outcome [16] | outcome [17] | outcome [18]

Cc1ccsc1C(=CCCN1CCC[C@@H](C(=O)O)C1)c1sccc1C
inactive: Potency [1] | outcome [2] | Potency [3] | Potency [4] | Potency [5] | Potency [6] | outcome [7] | Potency [20] | outcome [8] | Potency [9] | Potency [10] | Potency [13] | Potency [14] | outcome [15] | outcome [16] | outcome [17]

Nc1cccc(S(=O)(=O)O)c1
inactive: Potency [1] | outcome [2] | Potency [3] | Potency [4] | Potency [5] | outcome [7] | Potency [20] | outcome [8] | Potency [9] | Potency [10] | outcome [15] | outcome [16] | outcome [17]

CCOC(=O)[C@H](CCc1ccccc1)N[C@@H](C)C(=O)N1Cc2cc(OC)c(OC)cc2C[C@H]1C(=O)O
inactive: Potency [1] | outcome [2] | Potency [3] | Potency [4] | Potency [5] | outcome [7] | Potency [20] | outcome [8] | Potency [9] | Potency [10] | Potency [12] | Potency [13] | Potency [14] | outcome [15] | outcome [16] | outcome [17] | outcome [18]

NNS(=O)(=O)c1ccc(Oc2ccc(S(=O)(=O)NN)cc2)cc1
inactive: Potency [1] | outcome [2] | Potency [3] | Potency [4] | Potency [5] | outcome [7] | outcome [8] | Potency [9] | Potency [10] | Potency [11] | Potency [12] | Potency [13] | outcome [15] | outcome [16] | outcome [17] | outcome [18]
